The results in this text go back to PubChem BioAssay (NCI).

The structures appear in SMILES notation. Compounds without any hit were thinned out: in the full panel of roughly 79,000, 15% have a hit. Values without a mark were called inactive. Calls of active or inactive are those of the source. Rule as the data show it: active = growth inhibition above about 70%; inactive = the rest.

A short description of assay [1]: NCI Yeast Anticancer Drug Screen. Data for the rad50 strain (AID 155).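 Also: 0% = growth of vehicle-only cultures of the same strain.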 The following applies: S. cerevisiae rad50 strain growth inhibition; at 50.0 µM; stronger effect = higher value. In a few lines: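 Readout: growth inhibition relative to vehicle-treated cultures. Compound exposure was carried out in a genetically defined yeast strain deficient in DNA damage repair.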
Assay [2] can be described thus: NCI Yeast Anticancer Drug Screen. Data for the mec2-1 strain (AID 157). The following applies: S. cerevisiae mec2-1 strain, at 50.0 µM, stronger effect = higher value. In a few lines:
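Test agents were screened against the mec2-1 yeast strain, with defined DNA repair or cell cycle alteration. Growth was scored as inhibition against vehicle-only controls.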

Assay [3] in a line: NCI Yeast Anticancer Drug Screen. Data for the sgs1 mgt1 strain (AID 161).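 Also: 0% = growth of cultures given vehicle only.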 The following applies: S. cerevisiae sgs1 mgt1 strain, at 50.0 µM, stronger effect = higher value. In a few lines:
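Mutant yeast exposed to compound; growth scored against vehicle-only wells.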

Assay [4] is described as follows: NCI Yeast Anticancer Drug Screen. Data for the cln2 rad14 strain (AID 165).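 Also: 0% = growth equal to vehicle treated cultures.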 Particulars: S. cerevisiae cln2 rad14 strain, at 50.0 µM, stronger effect = higher value. A digest of the protocol:
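Growth of compound-exposed yeast (cln2 rad14 genotype) measured and expressed as inhibition relative to vehicle.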

A short description of assay [5]: NCI Yeast Anticancer Drug Screen. Data for the bub3 strain (AID 167). Particulars: S. cerevisiae bub3 mutant strain, at 50.0 µM, stronger effect = higher value. A digest of the protocol:
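Readout: yeast growth inhibition, expressed relative to vehicle-only wells. The test organism is a mutant strain from a panel with lesions in DNA repair or checkpoint genes.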

A short description of assay [6]: NCI Yeast Anticancer Drug Screen. Data for the mlh1 rad18 strain (AID 175). The following applies: S. cerevisiae mlh1 rad18 strain growth inhibition; at 50.0 µM; stronger effect = higher value. A digest of the protocol: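 In this whole-cell yeast screen, a strain with altered DNA damage repair is challenged with compound, and its growth is measured against matched vehicle-treated controls.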

In the case of `S=C1N=C(Cl)C2(NN1)c1ccccc1-c1ccccc12`, the growth inhibition in assay [1] was 17.9%; in assay [2], -16.1%; in assay [3] it was -1.15%; in assay [4], -14.5%; in assay [5], -11.7%; in assay [6], 32%.
As to `CCO/C=N\c1c(C#N)c(CC#N)nn1C`, the growth inhibition in assay [1] is -3.55%; in assay [2], -12%; in assay [3], -8.65%; in assay [4], -27.9%; in assay [5], -1.75%; in assay [6] it was -13.4%.
`CCN1C(=O)N(C)C(O)c2c1nc1ccccn1c2=O` (stereo not given): the growth inhibition in assay [1] was -14.1%; in assay [2], -8.35%; in assay [3], -33.4%; in assay [4], 3.65%; in assay [5], -15.7%; in assay [6] it was -19.6%.
For the compound `O=C1C(O)=C(Cl)C(=O)C(O)=C1Cl.[Zn+2]`, the growth inhibition is -40.5% in assay [1]; -25.8% in assay [2]; -10.2% in assay [3]; -9.1% in assay [4]; -16.9% in assay [5]; -26.8% in assay [6].
As to `COc1cc2c(c3c1c(=S)c1ccccc1n3C)C=CC(C)(C)O2`, the growth inhibition was 59.5% in assay [1]; 18.9% in assay [2]; 86.2% (active) in assay [3]; 27.1% in assay [4]; 82.7% (active) in assay [5]; 78.1% (active) in assay [6].
For `O=C(OCC1C2CCC(C2)C1c1ccccc1)c1ccc([N+](=O)[O-])cc1` (stereo not given), the growth inhibition was 1.4% in assay [1]; 8.5% in assay [2]; -2% in assay [3]; -22.7% in assay [4]; -2.75% in assay [5]; 10.5% in assay [6].
Consider `Cc1cccc(-c2nnc3s/c(=C\c4ccc5c(c4)OCO5)c(=O)n23)c1`, for which the growth inhibition is -20.1% in assay [1]; -12.2% in assay [2]; -1.45% in assay [3]; 11.7% in assay [4]; 4.35% in assay [5]; 0.65% in assay [6].
Regarding `O=C(Nc1ccc(N=C=S)cc1Cl)c1cc(Br)cc(Br)c1O`, the growth inhibition in assay [1] is 94.3% (active); in assay [2], 96.7% (active); in assay [3], 95.6% (active); in assay [4], 97.1% (active); in assay [5], 96.8% (active); in assay [6], 94.7% (active).
Turning to `O=C(O)CCS(=O)(=O)CCC(=O)O`, the growth inhibition in assay [1] was -8.4%; in assay [2] it was 0.8%; in assay [3], -21.4%; in assay [4] it was -30%; in assay [5], 8.6%; in assay [6], 22.8%.
For the compound `CC1CCc2cc(Br)ccc2N1N` (stereo not given), the growth inhibition was 33.1% in assay [1]; 0.85% in assay [2]; -5.35% in assay [3]; 9.8% in assay [4]; -4.8% in assay [5]; 27.8% in assay [6].
Regarding `O=C(CC(=O)N1N=C(n2ccc3ccccc32)CC1c1ccccc1)Nc1ccccc1Cl` (stereo not given), the growth inhibition in assay [1] is -13.6%; in assay [2] it was -13.8%; in assay [3] it was -3.5%; in assay [4], 29.7%; in assay [5], -2.1%; in assay [6], 5.45%.
On to `C[C@@H]1C[C@@H]2C(=O)N(c3ccccc3)C(=O)[C@@H]2c2[nH]c3ccc(Br)cc3c21`, for which the growth inhibition was 0.2% in assay [1]; -12.6% in assay [2]; 15.8% in assay [3]; 0.25% in assay [4]; -7.95% in assay [5]; -20.1% in assay [6].
As for `C=CCOc1cc2c(cc1Cc1ccc3c(c1)OCO3)OCO2`, the growth inhibition was -6.85% in assay [1]; -7.75% in assay [2]; -7.9% in assay [3]; 9.25% in assay [4]; 7.5% in assay [5]; -3.05% in assay [6].
On to `CCSC(=S)S`, for which the growth inhibition in assay [1] is -0.35%; in assay [2], -23%; in assay [3], -12.2%; in assay [4] it was 7.15%; in assay [5] it was 0.25%; in assay [6] it was -0.3%.
Take `Nc1ccc(O)c(N=Nc2ccc(S(N)(=O)=O)cc2)c1`: the growth inhibition is 6% in assay [1]; 0.1% in assay [2]; 13.6% in assay [3]; -1.1% in assay [4]; 18.1% in assay [5]; 10.1% in assay [6].
With `COc1cc([C@@H]2c3cc4c(cc3[C@@H](Nc3ccc(NC(=O)c5cc(NC(=O)c6cc([N+](=O)[O-])cn6C)cn5C)cc3)[C@H]3COC(=O)[C@H]23)OCO4)cc(OC)c1O`, the growth inhibition in assay [1] was 34%; in assay [2], 31.6%; in assay [3], 34%; in assay [4], 9.2%; in assay [5], 16.4%; in assay [6], 6.45%.
Take `O=S=NCCCl`: the growth inhibition in assay [1] was -14.3%; in assay [2], -14.6%; in assay [3], -13.2%; in assay [4] it was 1.5%; in assay [5], -10.8%; in assay [6], 0.35%.
`CCSc1nc2ccc(CN3C(=O)c4ccccc4C3=O)cc2s1`: the growth inhibition in assay [1] was 1.3%; in assay [2], -3.5%; in assay [3], -4.6%; in assay [4], 1.5%; in assay [5], 15.8%; in assay [6], -2.3%.
As for `CC(C)(CCCOc1ccccc1)/C(=N/O)c1ccccc1`, the growth inhibition was 14.1% in assay [1]; 5.6% in assay [2]; -14.9% in assay [3]; 21.6% in assay [4]; 11.6% in assay [5]; -14.5% in assay [6].
As for `Cc1nn(C(=O)c2ccc(Cl)cc2)c2c1C(c1ccc(O)cc1)SC(N)=N2` (stereo not given), the growth inhibition in assay [1] is -33%; in assay [2], -49.1%; in assay [3], -43.7%; in assay [4] it was -26.8%; in assay [5], -23.9%; in assay [6], -31.2%.
